This passage reports growth results from PubChem BioAssay (NCI).

About 83,000 compounds went through this panel and 20% of them were active in at least one assay; those are over-represented in the sample as a whole.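 Assay: single dose, 48 h. Readout: percent growth (0 = no net growth; negative = cell death). Active: <10.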 Values without a mark were called inactive. The source made the active and inactive calls.

Among the test systems are T-47D breast; BT-549 breast; MDA-MB-435 melanoma; SW-620 colon; MCF7 breast; HCT-116 colon; HCC-2998 colon; KM12 colon.
Holding throughout (assay): NCI-60 one-dose screen, 48 h (100 = growth as untreated, 0 = no growth, -100 = all killed)
Settings in all cases: 10 µM unless noted

For `C[C@@H]1CC[C@@H]2[C@@H]1[C@H](OC(=O)/C=C/c1ccccc1)[C@]1(C3CCCCC3)C[C@@H](NC(=O)CO)[C@@]2(C)O1`, the growth is 95% with T-47D breast; 98.6% in the assay on BT-549 breast; 94.3% in the assay on MDA-MB-435 melanoma; 90% in the assay on SW-620 colon; 89.6% with MCF7 breast; 85.7% with HCT-116 colon. Further, the figures for the growth in the assay with HCC-2998 colon and with KM12 colon were 95.4% and 103%, respectively.
Take `Cc1ccc(NC(=O)C(Cl)Cl)cc1`: the growth in the assay on T-47D breast is 96.6%; with BT-549 breast it was 110%; with MDA-MB-435 melanoma, 107%; in the assay on SW-620 colon, 106%; in the assay with MCF7 breast, 94.6%; with HCT-116 colon, 96.5%. Further, the growth with HCC-2998 colon was 115%; with KM12 colon, 104%.
Turning to `COc1ccc(O)c(-c2cc(-c3ccccc3)c(C#N)c(=O)[nH]2)c1`, the growth with T-47D breast is 79.3%; in the assay with BT-549 breast it was 70.6%; in the assay on MDA-MB-435 melanoma, 102%; in the assay with SW-620 colon, 105%; in the assay with MCF7 breast, 87.5%; with HCT-116 colon, 89.7%. In addition, the figures for the growth with HCC-2998 colon and in the assay with KM12 colon were 99.8% and 90.8%, respectively.
Consider `Cc1c2c(cn1Cc1ccccc1)CCc1cn[nH]c1-2`, for which the growth with T-47D breast was 90.3%; with BT-549 breast, 96.5%; in the assay on MDA-MB-435 melanoma, 26.8%; in the assay with SW-620 colon, 95.8%; with MCF7 breast, 81.5%; in the assay on HCT-116 colon, 89.5%. The values for the growth with HCC-2998 colon and in the assay with KM12 colon were 86.1% and 78.8%, respectively.
Regarding `Cc1nn(Cc2ccccc2)cc1C(=O)Nc1sc2c(c1C(N)=O)CCC(=O)C2`, the growth is 10.5% in the assay with T-47D breast; 10.4% in the assay with BT-549 breast; 16.7% in the assay on MDA-MB-435 melanoma; 13.4% in the assay on SW-620 colon; 13.6% with MCF7 breast; 6.74% (active) with HCT-116 colon. The growth in the assay with HCC-2998 colon is 80.6%; in the assay with KM12 colon it was 13.5%.
As for `COc1ccc(-c2nnc(SCC(=O)NC3=NN=C(c4ccccc4)CS3)o2)cc1`, the growth with T-47D breast is 78.4%; in the assay with BT-549 breast it was 104%; in the assay with MDA-MB-435 melanoma, 97.1%; with SW-620 colon it was 98.3%; in the assay on MCF7 breast it was 102%; in the assay on HCT-116 colon it was 94.2%. In addition, the values for the growth in the assay on HCC-2998 colon and with KM12 colon were 105% and 102%, respectively.
For the compound `Cc1cc(Cc2cc(C)cc(C(C)(C)C)c2O)c(O)c(C(C)(C)C)c1`, the growth in the assay on T-47D breast was 9.69% (active); in the assay on BT-549 breast it was 74.1%; in the assay on MDA-MB-435 melanoma, 52.2%; with SW-620 colon, 39.8%; in the assay on MCF7 breast it was 12.8%; with HCT-116 colon it was 8.68% (active). For the same compound, the growth in the assay with HCC-2998 colon is 31.6%; in the assay with KM12 colon, 29.8%.
As to `COc1ccc(C2CC(c3ccccc3)=NN2c2nc(C)c(C(C)=O)s2)cc1` (centres undefined), the growth is 99.7% in the assay on T-47D breast; 110% with BT-549 breast; 103% in the assay on MDA-MB-435 melanoma; 96.1% in the assay with SW-620 colon; 94.7% in the assay on MCF7 breast; 97.3% in the assay on HCT-116 colon. In addition, the growth in the assay on HCC-2998 colon is 107%; in the assay on KM12 colon it was 102%.
On to `N#C/C(=C\c1ccc2c(c1)OCO2)n1nnc2ccccc21`, for which the growth with T-47D breast was 26.2%; in the assay on BT-549 breast it was 30.3%; in the assay with MDA-MB-435 melanoma it was -69.1% (active); with SW-620 colon, 12%; in the assay with MCF7 breast it was 10.3%; with HCT-116 colon it was 5.72% (active). In addition, the results for the growth with HCC-2998 colon and with KM12 colon were -9.93% (active) and -16.2% (active), respectively.
`NS(=O)(=O)Oc1ccc(-c2sc3cc(O)ccc3c2C(=O)c2ccc(OCCN3CCCCC3)cc2)cc1`: the growth in the assay on T-47D breast was 86.6%; in the assay with BT-549 breast, 84.6%; with MDA-MB-435 melanoma it was -28% (active); in the assay with SW-620 colon, 51.7%; in the assay with MCF7 breast, 29.4%; in the assay on HCT-116 colon it was 43.5%. Moreover, the growth with HCC-2998 colon was 59.5%; with KM12 colon it was 65.3%.
For `Clc1ccc(-c2nc(NCCc3ccccc3)nc3c(NCCc4ccccc4)cnn23)cc1`, the growth is 63.3% in the assay with T-47D breast; 63.6% in the assay with BT-549 breast; 42.6% in the assay with MDA-MB-435 melanoma; 33.5% in the assay on SW-620 colon; 31.1% in the assay on MCF7 breast; 28.6% in the assay on HCT-116 colon. Besides, the values for the growth in the assay on HCC-2998 colon and with KM12 colon were 72.4% and 70%, respectively.
Take `COc1ccc(/C(C)=C(\c2ccc(Cl)cc2)c2ccc(OCCN(C)C)cc2)cc1F`: the growth is 77.3% with T-47D breast; 87.7% in the assay with BT-549 breast; 51.5% with MDA-MB-435 melanoma; 54.8% with SW-620 colon; 31.8% with MCF7 breast; 43.6% in the assay with HCT-116 colon. In addition, the growth in the assay on HCC-2998 colon is 25.4%; in the assay on KM12 colon, 34.2%.
`O=C1N(c2ccccc2)C(=S)N[C@]12[C@H](c1ccccc1)C1CCCN1[C@]21C(=O)NC2C=CC(Cl)=C[C@H]21` (some centres undefined): the growth was 79.6% in the assay on T-47D breast; 90.2% in the assay on BT-549 breast; 112% with MDA-MB-435 melanoma; 101% with SW-620 colon; 99.1% in the assay on MCF7 breast; 78.1% in the assay with HCT-116 colon. In addition, the figures for the growth in the assay on HCC-2998 colon and with KM12 colon were 103% and 100%, respectively.
